# Laboratory results published in PubChem BioAssay.
# Where “and” joins values, the source holds several entries; their conditions need not be identical. Identical values can stand only once. Calls of active or inactive are those of the source.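 Rule for the calls, unless noted: active = compounds whose cell count with miR-34 switched on is under 0.7 times the count with it off; inactive = the rest.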
# Key:
# [1] = P. berghei load reduction in hepatocytes – cell-based, HepG2, luciferase luminescence, HepG2 viability, primary screen (AID 624349; in the data active = parasite load remaining mostly below about 12%, no sharp cut-off; inactive = mostly above about 10%;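 note: 100% = mean of DMSO negative control wells on the same plate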); conditions: P. berghei liver stage in HepG2, luciferase luminescence, concentration not given here; parasite load remaining: stronger effect = lower value; viability: measured here: HepG2 viability without parasites
# [2] = Wnt pathway potentiators raising nuclear beta-catenin – imaging, WNT3A-conditioned medium, mouse C2C12, NPC library, primary screen (AID 1117326; in the data active = nuclear beta-catenin stimulation mostly above about 4.2%, no sharp cut-off; inactive = mostly below about 10%); conditions: stronger effect = higher value
# [3] = stimulators of insulin release from INS-1E, primary screen, cell-based, 5 mM glucose, NPC library (AID 1117329;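 active = compound raises insulin release from rat beta cells at 5 mM glucose, no numeric limit stated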); conditions: rat INS-1E insulin secretion, at 10 µM, stronger effect = higher value
# [4] = growth inhibition of GSK3B-pretreated HCT116 cells – cell-based, CellTiter-Glo, 0.2 to 20 µM (AID 1117336;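 active = compounds lowering colon cancer cell viability after pretreatment blocking the GSK3B kinase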); conditions: HCT116 viability after GSK3B inhibitor, at 20 µM, stronger effect = higher value
# [5] = inhibition of endothelial tube formation, primary screen, imaging, VEGF stimulated, CD31 staining, tube area, NPC library (AID 1117340;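 active = compound that reduces growth-factor-driven endothelial tube area in a mixed cell culture, no cutoff stated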); conditions: VEGF-stimulated ADSC/ECFC co-culture, at 10 µM, stronger effect = higher value
# [6] = GLP1 release stimulators, primary, NCI-H716, NPC library (AID 1117341;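 active = compound raises GLP1 secretion from the human gut endocrine cells, with no numeric limit stated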); conditions: NCI-H716 cells, at 10 µM, stronger effect = higher value
# [7] = HCT116 colon cancer cell growth inhibition, primary screen, CellTiter-Glo luminescence, NPC library (AID 1117342;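 active = compounds that lower survival of HCT116 colon cancer cells in the luminescence readout, no numeric limit stated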); conditions: at 20 µM (top of the series)
# [8] = reduced SW480 viability measured with CellTiter-Glo, NPC library, primary (AID 1117343;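 active = compounds that lower viability of the colon cancer cells in the luminescence readout, with no numeric limit stated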); conditions: CellTiter-Glo luminescence; at 20 µM (top of the series)
# [9] = NPC library primary testing for decreased DLD-1 cell viability via CellTiter-Glo (AID 1117346;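 active = compounds that lower survival of DLD-1 colon cancer cells in the luminescence readout, no cutoff given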); conditions: DLD-1 viability, CellTiter-Glo luminescence; at 20 µM (top of the series)
# [10] = viability loss with induced miR-34 in A549 – imaging, A549 dox-inducible miR-34, nuclei and caspase counts, primary screen (AID 1347080); conditions: A549 miR-34 inducible, Hoechst nuclei count, 48 h
# [11] = MELAS cybrid and Rieske KO viability enhancers – cell-based, MELAS cybrids, Rieske KO mouse fibroblasts, CellTiter-Glo, primary screen (AID 1508586;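 active = mean z-score across replicates of 1.96 or higher in either the MELAS or the Rieske mutant cell line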;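 note: z relative to plate mean and SD of compound and empty wells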); conditions: low glucose
# [12] = galactose survival enhancers in mitochondrial complex I cybrids – cell-based, galactose medium, ATP luminescence, primary screen (AID 1645843;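 active = z-score of at least 1.8 in each of two replicates, scored against plate mean and spread of sample wells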;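 note: positive z means more ATP and so rescue of galactose-driven cybrid death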); conditions: complex I mutant cybrid cells, 72 h, stronger effect = higher value
# [13] = compounds altering circadian rhythm period length – cell-based, LOPAC library, luminescence reporter (AID 2774; call rule not given here;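 note: values are relative to mean of DMSO wells on each plate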); conditions: circadian reporter cells, at 7 µM, actives lie on both sides
# [14] = compounds altering viability of human ES cells (AID 493140; call rule not given here;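 note: cells exposed to compounds for four days before counting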); conditions: human embryonic stem cell survival screen; stronger effect = higher value
# [15] = test system: Hepatitis C virus NS3 helicase; test: blockers of NS3h binding to ssDNA – biochemical, fluorescence polarization, LOPAC1280 library, primary screen (AID 687035; in the data active = inhibition above about 37%); conditions: Purified HCV NS3 helicase, Cy5-dT15 ssDNA binding fluorescence polarization; stronger effect = higher value; concentration not given here
# [16] = test system: Aerobactin synthetase IucA (Klebsiella pneumoniae, hypervirulent); test: biochemical IucA inhibition screen of LOPAC library by absorbance (AID 1346212; call rule not given here;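 note: 100% = no compound wells and 0% = no enzyme wells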); conditions: IucA enzyme assay, absorbance (OD) readout; stronger effect = lower value;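 tested at 8 µM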
# [17] = EMT-state selective cytotoxicity in co-culture – imaging, PC-3E GFP, TEM4-18 mCherry, primary screen (AID 1345086;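 active = compounds killing one labelled cell type while sparing the other, by normalised counts and ratio limits, not self-fluorescent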;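 for all read-outs here: cells exposed to compound for 72 h before imaging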;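 for red/green cell ratio (normalised): normalised mesenchymal count divided by normalised epithelial count so high means epithelial killing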); conditions: PC-3E GFP / TEM4-18 mCherry co-culture, imaging cell counts, at 1 µM; for red/green cell ratio (normalised): actives lie on both sides
# [18] = molecular target: NAD(+) hydrolase SARM1 (Homo sapiens) (UniProt Q6SZW1); test: blocking NAD cleavage by SARM1 SAM-TIR – cell lysate, NAD-Glo luminescence (AID 1508614;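 active = compound whose remaining NAD level is above about 45 nM, limit read from the data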;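 note: higher remaining NAD means stronger inhibition of SARM1 NADase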); conditions: SAM-TIR HEK293T lysate NADase, at 1 µM, stronger effect = higher value
# [19] = measured here: relative caspase fold change +Dox/-Dox
# [20] = measured here: total cells with miR-34 induction, stronger effect = lower value
# [21] = measured here: total cells without miR-34 induction
# [22] = MELAS cybrid survival, CellTiter-Glo 48 h, stronger effect = higher value
# [23] = Rieske KO mouse fibroblast survival, CellTiter-Glo 72 h
# [24] = measured here: epithelial PC-3E GFP cell survival
# [25] = measured here: mesenchymal TEM4-18 mCherry cell survival
# NAD(+) hydrolase SARM1 (Homo sapiens), sequence (Q6SZW1 whole entry, looked up): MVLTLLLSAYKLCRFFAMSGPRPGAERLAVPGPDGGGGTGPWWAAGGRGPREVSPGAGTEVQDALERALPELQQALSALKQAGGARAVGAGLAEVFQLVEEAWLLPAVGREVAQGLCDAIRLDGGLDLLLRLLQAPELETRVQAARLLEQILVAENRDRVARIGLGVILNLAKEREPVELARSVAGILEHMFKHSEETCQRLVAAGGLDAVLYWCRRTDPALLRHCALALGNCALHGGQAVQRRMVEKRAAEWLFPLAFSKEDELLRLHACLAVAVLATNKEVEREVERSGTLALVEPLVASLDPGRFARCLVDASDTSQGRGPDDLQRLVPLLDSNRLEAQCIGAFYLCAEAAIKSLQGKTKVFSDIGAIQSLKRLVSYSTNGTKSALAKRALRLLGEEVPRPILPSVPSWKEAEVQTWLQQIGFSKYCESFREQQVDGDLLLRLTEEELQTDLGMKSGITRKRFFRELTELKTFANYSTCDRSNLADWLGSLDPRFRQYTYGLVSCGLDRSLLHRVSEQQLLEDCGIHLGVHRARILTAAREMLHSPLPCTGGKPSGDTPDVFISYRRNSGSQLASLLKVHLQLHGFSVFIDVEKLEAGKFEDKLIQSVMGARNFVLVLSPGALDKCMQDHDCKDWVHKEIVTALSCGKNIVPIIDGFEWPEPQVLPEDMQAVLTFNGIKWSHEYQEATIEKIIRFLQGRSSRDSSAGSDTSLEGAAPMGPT
structure (smiles),measurement,setting,value
CCCC[N+]1(C)[C@@H]2CC(OC(=O)[C@H](CO)c3ccccc3)C[C@H]1[C@@H]1O[C@@H]12 (stereo partly drawn),parasite load remaining,[1],35.4% (inactive)
same,viability,[1],61.5%
same,nuclear beta-catenin stimulation,[2]; at 10 µM,1.5% (inactive)
same,nuclear beta-catenin stimulation,"[2]; stimulation, at 2 µM",-0.2%
same,insulin secretion stimulation,[3],0.85% (inactive)
same,viability decrease,[4],11.7% (inactive)
same,tube area decrease,[5],-20.3% (inactive)
same,GLP1 secretion stimulation,[6],0.9% (inactive)
same,inhibition of viability,[7],3.4% (inactive)
same,viability decrease (inhibition),[8],-15.4% (inactive)
same,viability decrease (inhibition),[9],-1.4% (inactive)
same,fold change,[10]; stronger effect = lower value,0.89 (inactive)
same,fold change,[10]; [19],0.894
same,cell count,[10]; [20],9520
same,cell count,[10]; [21],10700
same,z-score,[11]; [22],-0.818 (inactive) and -0.303 (inactive)
same,z-score,[11]; [23],-0.588 and -0.226
same,z-score,[12],0.285 (inactive)
CCCCC/C=C\C/C=C\C/C=C\C/C=C\CCCC(=O)NCC(=O)O,period change,[13],0.15 h (inactive)
same,survival,[14],96.8 (inactive)
same,inhibition,[15],-1% (inactive)
same,nuclear beta-catenin stimulation,[2]; at 10 µM,0.8% (inactive)
same,nuclear beta-catenin stimulation,"[2]; stimulation, at 2 µM",0.6%
same,insulin secretion stimulation,[3],2.2% (inactive)
same,viability decrease,[4],104% (active)
same,tube area decrease,[5],-12.4% (inactive)
same,GLP1 secretion stimulation,[6],5% (inactive)
same,inhibition of viability,[7],103% (active)
same,viability decrease (inhibition),[8],145% (active)
same,viability decrease (inhibition),[9],105% (active)
same,remaining activity,[16],101% (inactive)
same,fold change,[10]; stronger effect = lower value,0.935 (inactive) and 1.01 (inactive)
same,fold change,[10]; [19],1.02
same,cell count,[10]; [20],5930 and 5790
same,cell count,[10]; [21],6340 and 5700
COc1ccc(CN2CCNCC2)c(OC)c1OC,survival,[14],5.83 (inactive)
same,parasite load remaining,[1],122% (inactive) and 71.5% (inactive)
same,viability,[1],118% and 81.2%
same,nuclear beta-catenin stimulation,[2]; at 10 µM,0.8% (inactive)
same,nuclear beta-catenin stimulation,"[2]; stimulation, at 2 µM",1.1%
same,insulin secretion stimulation,[3],-0.9% (inactive)
same,viability decrease,[4],14.1% (inactive)
same,tube area decrease,[5],8.8% (inactive)
same,GLP1 secretion stimulation,[6],0% (inactive)
same,inhibition of viability,[7],19.3% (inactive)
same,viability decrease (inhibition),[8],-6.6% (inactive)
same,viability decrease (inhibition),[9],1.5% (inactive)
same,red/green cell ratio (normalised),[17],0.94 (inactive)
same,normalised cell number,[17]; [24],1.11
same,normalised cell number,[17]; [25],1.05
same,fold change,[10]; stronger effect = lower value,0.892 (inactive)
same,fold change,[10]; [19],1.29
same,cell count,[10]; [20],9020
same,cell count,[10]; [21],10100
same,z-score,[11]; [22],0.315 (inactive)
same,z-score,[11]; [23],0.274
same,remaining NAD,[18],10 nM (inactive)
CN1C[C@@H](NS(=O)(=O)N(C)C)C[C@@H]2c3cccc4c3c(cn4C)C[C@H]21,parasite load remaining,[1],32.6% (inactive)
same,viability,[1],102%
same,nuclear beta-catenin stimulation,[2]; at 10 µM,0.4% (inactive)
same,nuclear beta-catenin stimulation,"[2]; stimulation, at 2 µM",1.4%
same,insulin secretion stimulation,[3],3.7% (inactive)
same,viability decrease,[4],9.6% (inactive)
same,tube area decrease,[5],-8.8% (inactive)
same,GLP1 secretion stimulation,[6],4.1% (inactive)
same,inhibition of viability,[7],36.4% (inactive)
same,viability decrease (inhibition),[8],48% (inactive)
same,viability decrease (inhibition),[9],9% (inactive)
same,remaining activity,[16],113% (inactive)
same,fold change,[10]; stronger effect = lower value,0.878 (inactive)
same,fold change,[10]; [19],1.21
same,cell count,[10]; [20],9040
same,cell count,[10]; [21],10300
same,z-score,[11]; [22],0.531 (inactive)
same,z-score,[11]; [23],0.143
same,z-score,[12],0.405 (inactive)
Cc1cccc(C)c1NC(=O)CN1CCCC1=O,inhibition,[15],-5% (inactive)
same,nuclear beta-catenin stimulation,[2]; at 10 µM,-1.9% (inactive)
same,nuclear beta-catenin stimulation,"[2]; stimulation, at 2 µM",0.9%
same,insulin secretion stimulation,[3],1.6% (inactive)
same,viability decrease,[4],0.1% (inactive)
same,tube area decrease,[5],-2.5% (inactive)
same,GLP1 secretion stimulation,[6],-2.4% (inactive)
same,inhibition of viability,[7],0.2% (inactive)
same,viability decrease (inhibition),[8],0.5% (inactive)
same,viability decrease (inhibition),[9],-10.5% (inactive)
same,remaining activity,[16],106% (inactive)
same,fold change,[10]; stronger effect = lower value,0.975 (inactive) and 0.928 (inactive)
same,fold change,[10]; [19],1.2 and 0.724
same,cell count,[10]; [20],10700 and 8710
same,cell count,[10]; [21],11000 and 9380
same,z-score,[11]; [22],-0.209 (inactive)
same,z-score,[11]; [23],0.685
same,remaining NAD,[18],10 nM (inactive)
same,z-score,[12],0.43 (inactive)
O=c1n(Cl)c(=O)n(Cl)c(=O)n1Cl,nuclear beta-catenin stimulation,[2]; at 10 µM,-0.9% (inactive)
same,nuclear beta-catenin stimulation,"[2]; stimulation, at 2 µM",-0.3%
same,insulin secretion stimulation,[3],1.5% (inactive)
same,viability decrease,[4],-15.4% (inactive)
same,tube area decrease,[5],16.7% (inactive)
same,GLP1 secretion stimulation,[6],0.8% (inactive)
same,inhibition of viability,[7],13.9% (inactive)
same,viability decrease (inhibition),[8],11.6% (inactive)
same,viability decrease (inhibition),[9],-0.1% (inactive)
same,red/green cell ratio (normalised),[17],0.94 (inactive)
same,normalised cell number,[17]; [24],1.07
same,normalised cell number,[17]; [25],1
same,fold change,[10]; stronger effect = lower value,0.97 (inactive)
same,fold change,[10]; [19],1.18
same,cell count,[10]; [20],8670
same,cell count,[10]; [21],8940
same,remaining NAD,[18],10 nM (inactive)
CCCCc1ccc(C(=O)O)nc1,period change,[13],-0.03 h (inactive)
same,survival,[14],6.17 (inactive)
same,parasite load remaining,[1],113% (inactive) and 80.1% (inactive)
same,viability,[1],102% and 74.9%
same,inhibition,[15],-3% (inactive)
same,nuclear beta-catenin stimulation,[2]; at 10 µM,0.7% (inactive)
same,nuclear beta-catenin stimulation,"[2]; stimulation, at 2 µM",2.6%
same,insulin secretion stimulation,[3],0.5% (inactive)
same,viability decrease,[4],9.1% (inactive)
same,tube area decrease,[5],-19.3% (inactive)
same,GLP1 secretion stimulation,[6],-1.2% (inactive)
same,inhibition of viability,[7],25.9% (inactive)
same,viability decrease (inhibition),[8],82.1% (active)
same,viability decrease (inhibition),[9],3.1% (inactive)
same,remaining activity,[16],102% (inactive)
same,fold change,[10]; stronger effect = lower value,0.891 (inactive) and 0.841 (inactive)
same,fold change,[10]; [19],1.39 and 1.24
same,cell count,[10]; [20],9790 and 8980
same,cell count,[10]; [21],11000 and 10700
same,z-score,[12],0.395 (inactive)
CC[N+](CC)(CC)CC,period change,[13],0.115 h (inactive)
same,inhibition,[15],14% (inactive)
same,nuclear beta-catenin stimulation,[2]; at 10 µM,3.6% (inactive)
same,nuclear beta-catenin stimulation,"[2]; stimulation, at 2 µM",0.6%
same,insulin secretion stimulation,[3],0.7% (inactive)
same,viability decrease,[4],-2% (inactive)
same,tube area decrease,[5],1.4% (inactive)
same,GLP1 secretion stimulation,[6],-1.5% (inactive)
same,inhibition of viability,[7],-13.1% (inactive)
same,viability decrease (inhibition),[8],95.5% (active)
same,viability decrease (inhibition),[9],1.35% (inactive)
same,remaining activity,[16],93.6% (inactive)
same,fold change,[10]; stronger effect = lower value,0.929 (inactive)
same,fold change,[10]; [19],1.25
same,cell count,[10]; [20],9810
same,cell count,[10]; [21],10600
same,z-score,[12],0.685 (inactive)
Clc1cccc(SC2CCNCC2)n1,nuclear beta-catenin stimulation,[2]; at 10 µM,1% (inactive)
same,nuclear beta-catenin stimulation,"[2]; stimulation, at 2 µM",2%
same,insulin secretion stimulation,[3],4.8% (inactive)
same,viability decrease,[4],-32% (inactive)
same,tube area decrease,[5],5.5% (inactive)
same,GLP1 secretion stimulation,[6],0.9% (inactive)
same,inhibition of viability,[7],11.5% (inactive)
same,viability decrease (inhibition),[8],17.2% (inactive)
same,viability decrease (inhibition),[9],-11.3% (inactive)
same,fold change,"[10]; stronger effect = lower value, cell number ratio, induced over uninduced",1.01 (inactive)
same,fold change,[10]; [19],0.88
same,cell count,[10]; [20],8450
same,cell count,[10]; [21],8400
same,z-score,[12],-0.34 (inactive)
